In PubChem BioAssay AID463173 (ICCB-Longwood Screening Facility, Harvard Medical School, 2010) one finds survival data, which are given here for 92 molecules.

Structures are written as SMILES. About 1,700 (3.3%) of roughly 52,000 compounds were called active. For the sample, actives were picked, then their nearest neighbours and some compounds at random. A number with no mark means an inactive call. Cut-off read from the data, not from the text of the source: active = survival mostly below about 52% (no sharp cut-off); inactive = mostly above about 56%.

This test has as its system Wild type. In words: growth inhibition of S. aureus wild type versus tarO mutant, primary screen, teichoic acid synthesis inhibitors, RN4220, OD600 (AID 463173). The conditions noted are these: S. aureus RN4220 wild type/DeltatarO growth, OD600, 18 h, active compounds read low, screened at 18.75 µg/mL (by protocol).
For `Nc1nn(-c2ccccc2)nc1C(=O)OCc1ccc(Cl)cc1`, the survival is 59%.
In the case of `COC(=O)c1cc2oc3ccccc3c2n1Cc1ccc(Cl)cc1`, the survival was 21%.
Turning to `CCOC(=O)c1c(C)n(-c2ccccc2)c2ccc(OC(=O)COc3ccc(Cl)cc3)cc12`, the survival is 78%.
With `CC1CCCN(S(=O)(=O)c2ccc(S(=O)(=O)N(Cc3cccs3)Cc3cccs3)cc2)C1` (configuration not stated), the survival is 112%.
The result for `CCN(CC)c1ccc(C(=O)N2CCC(c3ccncc3)CC2)cc1` reads 85%; that for `COc1cccc(CNS(=O)(=O)c2ccc(-c3cc(C(F)(F)F)on3)s2)c1`, 87%.
Next, `CCc1ccc(OCC(=O)Nc2ccc3c(c2)c2ccccc2n3CC)c(Br)c1`: -6% (active); `CCCCC(=O)OC1=C(C(=O)c2ccccc2)N(CCC)S(=O)(=O)c2ccccc21`: 43%.
As for `CCOc1ccc(Nc2c(S(=O)(=O)c3ccc(Cl)cc3)cnc3ccc(OCC)cc23)cc1`, the survival is 79%.
The result for `CCn1ccc2cc(S(=O)(=O)N3CCCN(C(=O)Nc4ccc(C)cc4Cl)CC3)ccc21` reads 63%; that for `CCc1nc(SCc2ccccc2)[nH]c(=O)c1C`, 102%.
As for `Cc1cc(NC(=O)c2ccc(Cl)c(Cl)c2)ccc1NC(=O)c1ccco1`, the survival is 95%.
Next, `CCCN(CCC)C(=O)Cn1c(=O)n(Cc2ccc(C(=O)NCCc3ccc(Cl)cc3)cc2)c(=O)c2ccccc21`: 113%; `CC(C)(C)n1cnc2cc(NS(=O)(=O)c3ccccc3)ccc21`: 112%; `CCc1cccc2c(-c3ccccc3)nc(SCC(=O)Nc3ccc(OC)cc3)nc12`: 98%.
In the case of `CCNC(=O)C1CCN(Cc2cc3ccccc3n2Cc2ccc(C)cc2)CC1`, the survival was 85%.
Consider `Cc1ccc(Nc2cc(-c3ccccc3)nc(C)n2)cc1`, for which the survival was 37%.
Regarding `CCCCN(C)C(=O)CSc1nc2ccccc2nc1Cc1ccc(C)cc1`, the survival is 0% (active).
Turning to `CCc1ccccc1NC(=O)Cn1nnc(C(=O)NCc2ccccc2Cl)c1N`, the survival was -3% (active).
For the molecule `O=C(Nc1ccc2oc(-c3ccc4ccccc4c3)nc2c1)c1cc(Br)ccc1Cl`, the survival is 96%.
For the molecule `CC1CCN(C(=O)Cn2c(=O)oc3cc(S(=O)(=O)N4CCCCC4)ccc32)CC1`, the survival is 83%.
Turning to `COc1ccc(Br)cc1C1Sc2ccccc2NC2=C1C(=O)c1ccccc12` (configuration not stated), the survival is 41%.
Take `Cc1cccc(N2CCN(C(=O)c3ccc4nc(N5CCC(C)CC5)sc4c3)CC2)c1C`: the survival was 1% (active).
Turning to `COc1ccc(S(=O)(=O)c2c(C)c(NS(=O)(=O)c3ccccc3)cc(C)c2O)cc1`, the survival is 90%.
For the molecule `Cc1nc2ccn(Cc3cccs3)c(=O)c2cc1C(=O)NCc1ccc(Cl)cc1`, the survival is 22%.
For `O=Nc1c(O)n2c3c(cccc13)CCC2`, the survival is 124%.
Turning to `COc1ccc(C2=CC(c3cccc(C)c3)n3nnnc3N2)cc1` (configuration not stated), the survival is 71%.
With `Cc1ccc(NC(=O)Cn2ccn(-c3ccc(F)c(F)c3)c(=O)c2=O)cc1C`, the survival was 78%.
`CSc1ccc(CCNC(=O)CCc2c(C)nc3ncnn3c2C)cc1`: the survival was 71%.
Consider `COC(=O)c1sccc1S(=O)(=O)N(CC(=O)NCc1ccc(C)cc1)c1ccc(C)c(C)c1`, for which the survival is 74%.
As for `CCOc1ccc(NC(=O)CN2CCN(CC(=O)Nc3ccccc3OCC)CC2)cc1`, the survival is 81%.
In the case of `O=c1c(-c2cc(-c3ccccc3)nc3c2COc2ccc(Cl)cc2-3)coc2ccccc12`, the survival is 75%.
Turning to `CCC(=O)N1CCc2cc(Br)cc(S(=O)(=O)N3CCC(C(=O)Nc4ccccc4F)CC3)c21`, the survival was 80%.
Turning to `Cc1ccc(Nc2nc(Nc3ccc(C)c(C)c3)nc(N3CCOCC3)n2)cc1C`, the survival was 73%.
On to `COc1ccc(S(=O)(=O)c2c(Nc3c(C)cccc3C)sc(C(=O)c3ccc4c(c3)OCO4)c2N)cc1`, for which the survival is 74%.
Next, `O=C(CCN1CCCCC1)Nc1ccccc1`: 110%; `O=c1c2cc3c(cc2n(Cc2ccccc2)c(=O)n1Cc1nc(-c2ccccc2)no1)OCO3`: 112%.
As to `COc1ccc(NC(=O)c2c(NCc3cccc(OC)c3)sc3c2CCC3)cc1`, the survival was 65%.
In the case of `CCc1ccc(NCc2cc3ccc(OC)cc3n(CC(=O)Nc3ccccc3C)c2=O)cc1`, the survival was 84%.
Consider `CCOc1ccc(C(=O)N2CCCCC2CCN2CCOCC2)cc1` (configuration not stated), for which the survival is 88%.
As to `COc1ccc(CC(=O)NCC(c2ccc(N(C)C)cc2)N2CCOCC2)cc1` (configuration not stated), the survival was 81%.
Consider `CCCCN(C)CC(O)Cn1cc(/C=C/C(=O)c2ccc(C)cc2)c2ccccc21` (configuration not stated), for which the survival was 15% (active).
`Cc1ccc(NC(=O)/C=C/c2ccccc2Cl)cc1Cl`: the survival is 97%.
On to `Cc1cccc(-n2c(Cc3ccccc3)nnc2SCc2nc(-c3cccs3)no2)c1`, for which the survival was 63%.
The result for `CCOc1ccc(NC(=O)CSc2nnc3c(C)cc4ccccc4n23)cc1` reads 132%; that for `Cc1ccc2nc(-c3ccccc3O)c(Nc3ccccc3C)n2c1`, 79%; that for `COc1cccc2sc(N(Cc3cccnc3)C(=O)Cc3ccccc3)nc12`, 89%.
Next, `COc1ccc2c(c1)CCc1c(C(=O)Nc3c(C)nn(Cc4ccc(Cl)cc4)c3C)noc1-2`: 64%; `COc1ccccc1OCCn1cc(C(=O)c2cccs2)c2ccccc21`: 102%.
Turning to `COc1ccc2c(c1)CCc1c(C(=O)Nc3c(C)nn(Cc4ccccc4C)c3C)noc1-2`, the survival is 26%.
Next, `Cc1noc(-c2ccc(-c3noc(-c4ccccc4)n3)cc2)n1`: -6% (active); `Cc1ccc(CS(=O)(=O)c2ncc(Cl)c(C(=O)Nc3nc4ccc(C)cc4s3)n2)cc1`: 26%.
The result for `CCOc1ccccc1CNC(=O)Cn1nc(N2CCN(c3ccccc3)CC2)ccc1=O` reads 82%.
As to `COc1cc2ccccc2cc1C(=O)Nc1ccc2oc(-c3cccc(Cl)c3Cl)nc2c1`, the survival was 71%.
As to `COc1ccc(C(=O)NCCN=C2NS(=O)(=O)c3ccccc32)cc1`, the survival is 108%.
As to `CCOc1ccccc1NC(=O)CSc1nc(-c2cccs2)cc(C(F)(F)F)n1`, the survival was 83%.
Next, `O=c1c2sc3ccccc3c2n(Cc2cccc(Cl)c2)c(=O)n1Cc1ccco1`: 68%.
On to `Cc1cccc(NC(=O)C2CCN(S(=O)(=O)c3ccc4c(c3)CCCN4C(=O)C3CCC3)CC2)c1`, for which the survival is 74%.
As to `CCC(C)NC(=O)Cn1c(=O)n(-c2cc(OC)cc(OC)c2)c(=O)c2ccccc21` (configuration not stated), the survival was 94%.
On to `O=C(CN1C(=O)CCn2nc(-c3ccccc3)cc21)NCc1ccc(Cl)cc1`, for which the survival was -3% (active).
As to `O=C(CCn1ccc2cc(S(=O)(=O)N3CCCC3)ccc21)NCc1ccccc1Br`, the survival was 72%.
As for `CCn1c(COc2ccc(Cl)cc2Cl)nc2ccccc21`, the survival is 78%.
Turning to `Cc1ccc(Nc2c(-c3ccc(C)s3)nc3ncccn23)cc1`, the survival was 43%.
`Cc1cccc(-n2ncc3c(Nc4c(C)cc(C)cc4C)ncnc32)c1`: the survival is 83%.
As to `COc1cccc(CNC(=O)CC(c2ccc(F)cc2)N2Cc3ccccc3C2=O)c1` (configuration not stated), the survival is 82%.
As to `CCCCN(CCCC)C(=O)c1cc2c(=O)n3cccc(C)c3nc2s1`, the survival is -2% (active).
For `CCOc1ccccc1NC(=O)c1cnn2c(C(F)F)cc(-c3ccccc3)nc12`, the survival is 52%.
For `COc1cc(Nc2nc3ccc(Cl)cc3nc2-n2nc(C)cc2C)cc(OC)c1`, the survival was 93%.
`CCCc1ccc(OC(C)C(=O)Nc2sc3c(c2C(=O)OC)CCCCC3)cc1` (configuration not stated): the survival was -2% (active).
The result for `Cc1cc(Br)ccc1NC(=O)CSc1c2c(nc3ccccc13)CCC2` reads 75%.
For the molecule `Cc1ccccc1OCC(=O)N1CCC(c2nc3ccccc3s2)CC1`, the survival was 65%.
As for `Cc1nnc(N(Cc2ccco2)C(=O)c2cccc(C#N)c2)s1`, the survival is 108%.
Next, `O=C(CCS(=O)(=O)c1ccc(Br)cc1)Nc1ccc(F)cc1F`: 53%; `CNS(=O)(=O)c1cn(CC(=O)Nc2ccc(F)cc2F)cc1S(=O)(=O)NC`: -3% (active).
Regarding `O=C(Nc1cccc2cccnc12)c1ccc(-c2cccc(Cl)c2)o1`, the survival is 0% (active).
Take `CCc1ccc(C(=O)c2cn(CC(=O)Nc3cc(OC)ccc3OC)c3nc(C)ccc3c2=O)cc1`: the survival was 124%.
Turning to `CCc1c(C)nc2nc(-c3ccccc3)nn2c1NCc1ccc(C)cc1`, the survival is -1% (active).
Turning to `CCC1CCCCN1C(=O)c1ccc2c(c1)N(Cc1cccc(Cl)c1)C(=O)c1ccccc1S2(=O)=O` (configuration not stated), the survival is 73%.
As to `CC(=O)N(Cc1cccnc1)c1nc2c(C)c(C)ccc2s1`, the survival was 71%.
Consider `COc1ccc(C(=O)NCC(c2ccc3c(c2)OCO3)N2CCN(c3ccccc3F)CC2)cc1` (configuration not stated), for which the survival is 77%.
The result for `Cc1ccccc1C(=O)Nc1ccccc1-c1nc(-c2ccccc2)no1` reads 95%.
As to `Cc1ccc2nc(N3CCN(c4ccc(F)cc4)CC3)c3nnnn3c2c1`, the survival is 14% (active).
The result for `COc1cccc(NC(=O)c2c(C)nn(-c3cccc(C)c3)c2-n2cccc2)c1` reads 0% (active); that for `O=C(CN1C(=O)C2(SCC(=O)N2c2cccc(F)c2)c2ccccc21)NCc1ccccc1Cl` (configuration not stated), 80%; that for `O=C(CSc1nc2c([nH]c3ccccc32)c(=O)n1-c1ccccc1)N1CCc2ccccc21`, 73%.
As to `COc1ccc(NC(=O)c2cc3c(=O)n(Cc4cccnc4)ccc3nc2C)c(OC)c1`, the survival was 88%.
For `CCc1ccc(NS(=O)(=O)c2ccc3[nH]cc(C(=O)NC4CCCC4)c(=O)c3c2)cc1`, the survival was 9% (active).
As for `CSc1ncc(C(=O)NCc2ccc(C)cc2)c(C)n1`, the survival was 73%.
As for `CCc1nc2ccccc2n1CCCCOc1ccccc1C`, the survival is 24% (active).
Turning to `COc1cc(NC(=O)CNC(=O)Cn2ccc3ccccc3c2=O)cc(OC)c1OC`, the survival was 130%.
Next, `Cc1ccc(S(=O)(=O)N2Cc3ccccc3CC2C(=O)N(C)C)cc1` (configuration not stated): 102%.
On to `CCOC(=O)C1CCN(c2nc3ccccc3nc2Cl)CC1`, for which the survival is -26% (active).
